Compounds with a hit are over-represented: about 3.9% of the library has one in this group of screens.
Anthrax LF inh2: blocks Bacillus anthracis lethal factor protease; P15917; multiplex microsphere protease cleavage assay, LF; inhibition, % at 10 µM; 360,000 compounds, 0.12% hits
Target sequence (P15917 whole entry, looked up): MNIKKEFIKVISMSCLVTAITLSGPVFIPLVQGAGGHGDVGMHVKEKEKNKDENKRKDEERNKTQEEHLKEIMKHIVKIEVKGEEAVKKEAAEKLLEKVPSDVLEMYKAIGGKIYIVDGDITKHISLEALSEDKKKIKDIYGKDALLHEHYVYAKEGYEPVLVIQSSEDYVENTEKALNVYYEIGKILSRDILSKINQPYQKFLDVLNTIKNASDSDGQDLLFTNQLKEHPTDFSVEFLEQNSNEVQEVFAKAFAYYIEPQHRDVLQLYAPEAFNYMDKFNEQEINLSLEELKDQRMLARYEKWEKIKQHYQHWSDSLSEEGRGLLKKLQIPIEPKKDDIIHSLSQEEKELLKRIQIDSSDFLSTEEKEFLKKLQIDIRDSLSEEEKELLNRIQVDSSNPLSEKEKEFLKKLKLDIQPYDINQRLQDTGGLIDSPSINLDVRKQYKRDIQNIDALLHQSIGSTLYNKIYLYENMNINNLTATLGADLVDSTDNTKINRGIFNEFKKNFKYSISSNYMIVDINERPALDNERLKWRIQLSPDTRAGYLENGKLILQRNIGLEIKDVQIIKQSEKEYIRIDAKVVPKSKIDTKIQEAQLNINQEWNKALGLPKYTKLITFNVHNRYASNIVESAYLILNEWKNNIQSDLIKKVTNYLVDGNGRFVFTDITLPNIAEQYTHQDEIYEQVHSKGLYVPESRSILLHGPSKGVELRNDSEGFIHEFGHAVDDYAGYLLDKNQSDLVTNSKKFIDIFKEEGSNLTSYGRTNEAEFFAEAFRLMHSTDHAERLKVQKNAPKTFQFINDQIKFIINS
CCHFV vOTU inh: CCHFV vOTU protease inhibition. Pep-AMC fluorescence. inhibition, % at 11.5 µM. 370,000 compounds, 0.55% hits. AID 651958; in the data active = inhibition above about 30%
BoNT A protease: inhibitors of Botulinum neurotoxin A light chain protease. multiplex microsphere protease substrate cleavage, flow cytometry. inhibition, % at 10 µM. 360,000 compounds, 0.17% hits. AID 588499
Bead autofluor: flagged as autofluorescent in microsphere protease counterscreen. fluorescence intensity (no concentration beside the values). compound autofluorescence counterscreen, microsphere flow cytometry; active compounds read high. AID 624483. 360,000 compounds, 3.1% hits; in the data active = fluorescence intensity above about 16000; inconclusive = no clear call, values can overlap the other calls
BoNT-F LC inh: inhibitors of Botulinum neurotoxin F light chain protease; Multiplex microsphere protease cleavage assay, flow cytometry; inhibition, % at 10 µM; 360,000 compounds, 0.22% hits; in the data active = inhibition above about 35%, passing the limit was not always enough; inconclusive = no clear call, values can overlap the other calls
3CLpro inhibitor: SARS-CoV 3CLpro protease inhibition. P0C6X7. recombinant SARS-CoV 3CLpro, quenched FRET peptide cleavage. inhibition, % at 6 µM. 290,000 compounds, 0.14% hits; in the data active = inhibition above about 12%
Large screens that a line does not name were inactive. Rule as the data show it, unless noted: active = inhibition above about 30%; inconclusive = no clear call, values can overlap the other calls; inactive = below that.

CCC(C)NC(=O)CSc1nnc(-c2cc(OC)c(OC)c(OC)c2)o1 (stereo unspecified)	none (no result: Anthrax LF inh2, BoNT A protease, Bead autofluor, BoNT-F LC inh, 3CLpro inhibitor)
COC(=O)C1=CN(Cc2ccc(F)cc2)C=C(C(=O)OC)C1c1cc(OC)c(OC)c(OC)c1	none
O=C(CSc1nnnn1-c1cccc2ccccc12)Nc1ccc(N2CCOCC2)c(Cl)c1	Bead autofluor 16201
CCOC(=O)c1sc(NC(=O)CSc2nnc(Cc3ccccc3)o2)c(C(=O)OCC)c1C	Bead autofluor 23789
O=C(OCc1ccccc1)C1CCCN1C(=O)c1ccccc1[N+](=O)[O-] (stereo unspecified)	BoNT A protease inconclusive, Bead autofluor 20292
O=C(Cn1c(-c2cncs2)nc2ccccc21)N1CCCCC1	none (no result: Anthrax LF inh2, BoNT A protease, Bead autofluor, BoNT-F LC inh, 3CLpro inhibitor)
COc1ccc2nc(NC(=O)C(NS(=O)(=O)c3cccs3)C(C)C)sc2c1 (stereo unspecified)	Bead autofluor 21430
CC(C)n1cc(/C=C2\NC(=O)N(c3cccc(Cl)c3)C2=O)c2ccccc21	BoNT A protease inconclusive, Bead autofluor 19627
COC(=O)C1=C(C)N=c2s/c(=C/c3ccoc3)c(=O)n2C1c1ccccc1 (stereo unspecified)	Bead autofluor 21630 (no result: CCHFV vOTU inh)
NC(=O)c1nc(N2CCOCC2)nc(N2CCOCC2)n1	none
COc1ccc2c(c1)O/C(=C\c1sccc1C)C2=O	BoNT-F LC inh 39.8
CCCOc1ccccc1C1CC(=O)Nc2cc3c(cc21)OCCO3 (stereo unspecified)	none (no result: CCHFV vOTU inh)
C/C(=N\Nc1cc(Cl)nc(C)n1)c1ccc(C)cc1	Bead autofluor 22065
CCSc1nc2sc3c(c2c(=O)n1-c1ccccc1)CCN(C(C)C)C3	BoNT A protease 56.6, BoNT-F LC inh 46.5
CC(C)=CC(=O)NCCc1ccccc1	none
CCOC(=O)C1C(=O)C=C(/C=C/c2ccccc2)CC1c1ccc(Cl)cc1 (stereo unspecified)	BoNT A protease inconclusive, Bead autofluor 16539
O=C(Cc1ccc(Cl)c(Cl)c1)Nc1ccc(S(=O)(=O)Nc2ccon2)cc1	none (no result: Anthrax LF inh2, BoNT A protease, Bead autofluor, BoNT-F LC inh, 3CLpro inhibitor)
COc1cccc(-c2nc(-c3ccc4c(c3)NC(=O)CO4)cs2)c1	none
CN(c1ccccc1)S(=O)(=O)c1cccc(NC(=O)Cn2cnc3ccccc3c2=O)c1	BoNT-F LC inh inconclusive
CCOCN(C(=O)Cn1c(CO)nc2ccccc21)c1c(C)cccc1CC	Bead autofluor 21035
N#Cc1ccc(Cn2ccc3ccc(-c4ccc5ccn(Cc6ccccc6)c5c4)cc32)cc1	none (no result: Anthrax LF inh2, BoNT A protease, Bead autofluor, BoNT-F LC inh, 3CLpro inhibitor)
CCN(CC)S(=O)(=O)c1cc(NC(=O)Cn2cnc3ccccc3c2=O)ccc1C	Bead autofluor 16361
CC(C)C(=O)Nc1ccc(NC(=S)NC(=O)c2ccc([N+](=O)[O-])cc2)cc1	Bead autofluor 23025
CCCNC(=O)CCc1nnc2ccc(N3CCC(C)CC3)nn12	none
O=C(NCc1ccccc1)[C@@H]1CCCN1C(=O)[C@H]1CCCN1C(=O)c1ccc(Cl)c(Cl)c1	none (no result: Anthrax LF inh2, BoNT A protease, Bead autofluor, BoNT-F LC inh, 3CLpro inhibitor)
CNC(=O)C(C)NS(=O)(=O)c1ccc(F)cc1 (stereo unspecified)	Bead autofluor 21451
Cc1cc(C(=O)CSc2n[nH]c(N)n2)c(C)n1-c1ccccc1	Bead autofluor 16214
Cc1[nH]c(=O)[nH]c(=O)c1S(=O)(=O)NCC12CC3CC(CC(C3)C1)C2	BoNT A protease inconclusive, Bead autofluor 21375
CCN(Cc1ccncc1)S(=O)(=O)c1ccc(C(C)=O)cc1	Bead autofluor 22742
CCOc1ccc(N2C(=O)/C(=C/c3ccco3)C(=O)NC2=S)cc1	BoNT-F LC inh 47.0 (no result: CCHFV vOTU inh)
Cc1c2c(nc3ccccc13)CC(C)(C)CC2=O	none
CCOC(=O)c1snc2c(=O)[nH]cnc12	Bead autofluor 18607
COc1ccc(CNCC#Cc2ccccc2)c(OC)c1	none (no result: Anthrax LF inh2, BoNT A protease, Bead autofluor, BoNT-F LC inh, 3CLpro inhibitor)
COc1ccc(CN2CCN(C(=O)c3cc(OC)c(OC)c(OC)c3)CC2)cc1OC	BoNT A protease inconclusive, Bead autofluor 22314 (no result: CCHFV vOTU inh)
CCn1nc(NC(=O)c2ccncc2)c2cc3ccc(C)cc3nc21	Bead autofluor 20719
O=C(CCS(=O)(=O)c1ccc(Cl)cc1)N1CCN(c2ccc(F)cc2)CC1	none (no result: Anthrax LF inh2, BoNT A protease, Bead autofluor, BoNT-F LC inh, 3CLpro inhibitor)
COc1ccc2nc(NC(=S)N(C)C)sc2c1	Bead autofluor 23623
CCOC(=O)C1(C(=O)OCC)Cc2c([nH]c3ccccc23)[C@]2(N1)C(=O)N(C)c1ccc(Br)cc12	none (no result: Anthrax LF inh2, BoNT A protease, Bead autofluor, BoNT-F LC inh, 3CLpro inhibitor)
CN1CCN(Cc2c(O)ccc3c(-c4ccccc4)cc(=O)oc23)CC1	BoNT A protease inconclusive, Bead autofluor 23428
COC(=O)[C@]12C[C@H](CC(=O)NCCCCc3ccccc3)C(=O)N(Cc3cccc4ccccc34)C1=C[C@H](COCc1ccccc1)O[C@@H]2C	none (no result: Anthrax LF inh2, BoNT A protease, Bead autofluor, BoNT-F LC inh, 3CLpro inhibitor)

Bioassay records as filed in PubChem.
